# Assay results: article PMC7862700, “An all-to-all approach to the identification of sequence-specific readers for epigenetic DNA modifications on cytosine”
# Assays:
# Experiment in all cases: DAPPL (digital affinity profiling via proximity ligation, sequencing); 10 mM Tris-HCl pH 7.5, 50 mM NaCl, 1 mM DTT, 4% glycerol, room temperature, 30 min; GST-TFs on glutathione beads, 16-mer random dsDNA library, 0.1% formaldehyde crosslink after washing; high values mean tight binding
# [1] = biological target: T1, FLI1 (Homo sapiens, UniProt Q01543 1-452); settings: protein: recombinant; tags: N-terminal GST; dsDNA, one strand shown
# T1 sequence: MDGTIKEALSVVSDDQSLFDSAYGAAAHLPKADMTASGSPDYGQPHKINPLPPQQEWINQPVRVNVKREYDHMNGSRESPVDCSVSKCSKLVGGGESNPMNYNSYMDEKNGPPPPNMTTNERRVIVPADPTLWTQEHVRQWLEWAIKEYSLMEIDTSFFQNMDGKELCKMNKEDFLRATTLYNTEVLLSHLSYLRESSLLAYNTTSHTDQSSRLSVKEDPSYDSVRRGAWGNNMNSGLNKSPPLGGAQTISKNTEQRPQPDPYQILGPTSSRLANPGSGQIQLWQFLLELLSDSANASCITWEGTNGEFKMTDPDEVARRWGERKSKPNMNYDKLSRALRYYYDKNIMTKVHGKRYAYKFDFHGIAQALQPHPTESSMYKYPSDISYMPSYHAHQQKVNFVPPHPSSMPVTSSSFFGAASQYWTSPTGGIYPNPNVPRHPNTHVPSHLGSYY
# Method in brief: (§1)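 A tag-only sample was pooled with DNA-barcoded human transcription factors that had been expressed in yeast as GST fusions and captured on glutathione beads. The pools were incubated for 30 min at room temperature with 200 nmole of a random double-stranded 16-mer DNA library in Tris/NaCl/DTT/glycerol buffer, then washed, crosslinked with 0.1% formaldehyde, proximity-ligated (BsaI/T4 ligase, 1 h, 37 °C), PCR-amplified and sequenced on an Illumina NextSeq500. Binding signal is each hexamer's read frequency for a factor divided by its frequency for the tag-only sample.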
# [2] = biological target: T2, ELK1 (Homo sapiens, UniProt P19419 1-428); settings: protein: recombinant; tags: N-terminal GST; dsDNA, one strand shown
# T2 sequence: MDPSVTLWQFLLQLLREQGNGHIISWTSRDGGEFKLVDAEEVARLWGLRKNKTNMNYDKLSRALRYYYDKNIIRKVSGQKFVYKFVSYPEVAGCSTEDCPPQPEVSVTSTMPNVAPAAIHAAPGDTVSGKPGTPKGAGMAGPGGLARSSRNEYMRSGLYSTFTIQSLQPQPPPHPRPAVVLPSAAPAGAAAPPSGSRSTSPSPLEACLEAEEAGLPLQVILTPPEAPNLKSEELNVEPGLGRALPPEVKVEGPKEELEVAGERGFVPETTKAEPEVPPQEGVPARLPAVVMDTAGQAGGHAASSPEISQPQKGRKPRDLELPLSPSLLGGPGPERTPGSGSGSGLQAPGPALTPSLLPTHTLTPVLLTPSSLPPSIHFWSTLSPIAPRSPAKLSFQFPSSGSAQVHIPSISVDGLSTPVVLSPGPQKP
# Method in brief: as §1
# [3] = biological target: T3, GABPA (Homo sapiens, UniProt Q06546 1-454); settings: protein: recombinant; tags: N-terminal GST; dsDNA, one strand shown
# T3 sequence: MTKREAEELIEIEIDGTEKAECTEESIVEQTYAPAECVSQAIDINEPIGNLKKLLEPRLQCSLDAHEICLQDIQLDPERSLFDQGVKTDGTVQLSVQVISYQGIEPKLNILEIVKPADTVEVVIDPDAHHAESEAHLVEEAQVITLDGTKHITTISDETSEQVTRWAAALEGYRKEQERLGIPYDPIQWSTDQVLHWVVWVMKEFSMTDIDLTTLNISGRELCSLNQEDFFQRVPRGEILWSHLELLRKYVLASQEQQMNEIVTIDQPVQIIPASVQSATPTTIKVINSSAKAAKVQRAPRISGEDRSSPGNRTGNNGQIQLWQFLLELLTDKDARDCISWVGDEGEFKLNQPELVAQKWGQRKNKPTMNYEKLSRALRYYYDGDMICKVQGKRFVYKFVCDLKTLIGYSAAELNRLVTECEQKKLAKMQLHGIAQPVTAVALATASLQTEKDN
# Method in brief: as §1
# [4] = biological target: T4, ERG (Homo sapiens, UniProt P11308 1-479); settings: protein: recombinant; tags: N-terminal GST; dsDNA, one strand shown
# T4 sequence: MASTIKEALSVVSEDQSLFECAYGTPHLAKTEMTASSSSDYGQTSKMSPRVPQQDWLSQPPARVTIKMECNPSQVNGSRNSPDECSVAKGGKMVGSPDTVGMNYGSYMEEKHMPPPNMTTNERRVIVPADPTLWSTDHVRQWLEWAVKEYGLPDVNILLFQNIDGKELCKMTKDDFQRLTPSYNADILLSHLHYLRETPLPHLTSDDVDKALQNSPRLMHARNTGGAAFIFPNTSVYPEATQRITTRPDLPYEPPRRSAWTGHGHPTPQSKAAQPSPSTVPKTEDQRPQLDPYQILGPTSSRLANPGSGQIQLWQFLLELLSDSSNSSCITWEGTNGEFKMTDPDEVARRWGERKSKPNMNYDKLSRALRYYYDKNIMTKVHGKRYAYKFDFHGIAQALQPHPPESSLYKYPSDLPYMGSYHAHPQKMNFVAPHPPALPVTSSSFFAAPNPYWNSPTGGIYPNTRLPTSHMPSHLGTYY
# Method in brief: as §1
# [5] = biological target: ELF1 (Homo sapiens, UniProt P32519 1-619); settings: protein: recombinant; tags: N-terminal GST; dsDNA, one strand shown
# Sequence of ELF1 (P32519 whole entry): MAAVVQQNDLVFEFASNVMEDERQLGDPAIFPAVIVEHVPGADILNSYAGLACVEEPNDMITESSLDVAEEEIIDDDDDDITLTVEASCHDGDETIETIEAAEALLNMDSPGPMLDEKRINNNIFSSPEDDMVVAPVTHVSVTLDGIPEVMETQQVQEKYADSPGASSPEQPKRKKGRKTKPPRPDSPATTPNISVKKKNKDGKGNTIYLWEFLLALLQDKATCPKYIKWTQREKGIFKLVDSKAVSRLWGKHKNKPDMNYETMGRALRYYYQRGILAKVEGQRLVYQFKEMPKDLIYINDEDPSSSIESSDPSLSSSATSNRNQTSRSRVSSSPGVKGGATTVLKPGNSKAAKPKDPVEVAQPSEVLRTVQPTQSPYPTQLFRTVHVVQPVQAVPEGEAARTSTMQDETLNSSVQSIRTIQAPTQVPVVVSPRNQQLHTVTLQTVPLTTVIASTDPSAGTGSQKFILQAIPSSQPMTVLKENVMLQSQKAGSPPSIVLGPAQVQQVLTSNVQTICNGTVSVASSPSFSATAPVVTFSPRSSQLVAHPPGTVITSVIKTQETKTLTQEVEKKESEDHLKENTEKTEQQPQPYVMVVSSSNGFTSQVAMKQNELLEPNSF
# Method in brief: as §1
# [6] = biological target: T5, EHF (Homo sapiens, UniProt Q9NZC4 1-300); settings: protein: recombinant; tags: N-terminal GST; dsDNA, one strand shown
# T5 sequence: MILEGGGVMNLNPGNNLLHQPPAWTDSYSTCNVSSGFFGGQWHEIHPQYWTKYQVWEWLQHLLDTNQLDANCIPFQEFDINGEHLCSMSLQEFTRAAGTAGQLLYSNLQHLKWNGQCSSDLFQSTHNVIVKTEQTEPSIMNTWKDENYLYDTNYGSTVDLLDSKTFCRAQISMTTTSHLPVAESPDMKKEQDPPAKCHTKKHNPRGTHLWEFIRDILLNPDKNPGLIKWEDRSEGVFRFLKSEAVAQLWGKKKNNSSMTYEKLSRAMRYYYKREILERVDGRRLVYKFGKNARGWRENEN
# Method in brief: as §1
# [7] = biological target: SPI1 (Homo sapiens, UniProt P17947 1-270); settings: protein: recombinant; tags: N-terminal GST; dsDNA, one strand shown
# Method in brief: as §1
# [8] = biological target: SPIB (Homo sapiens, UniProt Q01892 1-262); settings: protein: recombinant; tags: N-terminal GST; dsDNA, one strand shown
# Sequence of SPIB (Q01892 whole entry): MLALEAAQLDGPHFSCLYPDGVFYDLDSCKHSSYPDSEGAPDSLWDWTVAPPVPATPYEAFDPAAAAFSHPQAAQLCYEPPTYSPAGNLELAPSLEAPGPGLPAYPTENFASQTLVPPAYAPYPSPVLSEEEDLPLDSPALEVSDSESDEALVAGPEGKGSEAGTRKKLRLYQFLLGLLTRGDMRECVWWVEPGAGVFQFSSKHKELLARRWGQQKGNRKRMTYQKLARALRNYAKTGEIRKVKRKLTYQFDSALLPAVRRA
# Method in brief: as §1
# [9] = biological target: T6, ELK3 (Homo sapiens, UniProt P41970 1-407); settings: protein: recombinant; tags: N-terminal GST; dsDNA, one strand shown
# T6 sequence: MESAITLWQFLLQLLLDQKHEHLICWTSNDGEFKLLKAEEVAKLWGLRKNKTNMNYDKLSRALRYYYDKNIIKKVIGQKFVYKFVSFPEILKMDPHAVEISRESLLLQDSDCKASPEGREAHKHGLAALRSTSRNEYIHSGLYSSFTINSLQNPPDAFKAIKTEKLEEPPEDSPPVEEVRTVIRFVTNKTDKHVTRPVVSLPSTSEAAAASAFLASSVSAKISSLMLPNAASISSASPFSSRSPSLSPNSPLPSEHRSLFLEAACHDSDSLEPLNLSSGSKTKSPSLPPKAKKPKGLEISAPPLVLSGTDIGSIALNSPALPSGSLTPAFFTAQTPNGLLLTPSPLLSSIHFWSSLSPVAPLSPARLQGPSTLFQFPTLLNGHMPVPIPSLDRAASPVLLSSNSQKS
# Method in brief: as §1
# [10] = biological target: T7, FEV (Homo sapiens, UniProt Q99581 1-238); settings: protein: recombinant; tags: N-terminal GST; dsDNA, one strand shown
# T7 sequence: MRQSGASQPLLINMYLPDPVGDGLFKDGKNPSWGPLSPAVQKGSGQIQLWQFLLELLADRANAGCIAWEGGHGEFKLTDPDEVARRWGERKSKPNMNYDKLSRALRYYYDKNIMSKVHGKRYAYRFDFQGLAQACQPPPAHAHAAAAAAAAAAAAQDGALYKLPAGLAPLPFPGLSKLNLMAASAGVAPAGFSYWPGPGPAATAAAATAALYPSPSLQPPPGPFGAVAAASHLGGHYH
# Method in brief: as §1
# [11] = biological target: ETV5 (Homo sapiens, UniProt P41161 1-510); settings: protein: recombinant; tags: N-terminal GST; dsDNA, one strand shown
# Sequence of ETV5 (P41161 whole entry): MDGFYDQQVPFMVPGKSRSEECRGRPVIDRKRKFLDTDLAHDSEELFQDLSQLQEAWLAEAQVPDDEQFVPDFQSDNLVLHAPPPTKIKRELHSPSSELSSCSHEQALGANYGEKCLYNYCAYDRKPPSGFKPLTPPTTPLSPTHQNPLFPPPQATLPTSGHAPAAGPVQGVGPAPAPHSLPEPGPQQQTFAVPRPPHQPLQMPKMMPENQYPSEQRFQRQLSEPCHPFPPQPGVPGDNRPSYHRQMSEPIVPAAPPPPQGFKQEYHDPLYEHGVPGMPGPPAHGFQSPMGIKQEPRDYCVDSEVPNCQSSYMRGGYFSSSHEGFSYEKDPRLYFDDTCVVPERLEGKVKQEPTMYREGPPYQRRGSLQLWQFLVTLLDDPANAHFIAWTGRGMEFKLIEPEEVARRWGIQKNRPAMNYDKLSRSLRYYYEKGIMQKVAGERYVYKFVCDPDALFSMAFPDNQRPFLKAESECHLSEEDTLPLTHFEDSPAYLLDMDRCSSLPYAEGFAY
# Method in brief: as §1
# [12] = biological target: HSF1 (Homo sapiens, UniProt Q00613 1-529); settings: protein: recombinant; tags: N-terminal GST; chain copies: 3; dsDNA, one strand shown
# Sequence of HSF1 (Q00613 whole entry): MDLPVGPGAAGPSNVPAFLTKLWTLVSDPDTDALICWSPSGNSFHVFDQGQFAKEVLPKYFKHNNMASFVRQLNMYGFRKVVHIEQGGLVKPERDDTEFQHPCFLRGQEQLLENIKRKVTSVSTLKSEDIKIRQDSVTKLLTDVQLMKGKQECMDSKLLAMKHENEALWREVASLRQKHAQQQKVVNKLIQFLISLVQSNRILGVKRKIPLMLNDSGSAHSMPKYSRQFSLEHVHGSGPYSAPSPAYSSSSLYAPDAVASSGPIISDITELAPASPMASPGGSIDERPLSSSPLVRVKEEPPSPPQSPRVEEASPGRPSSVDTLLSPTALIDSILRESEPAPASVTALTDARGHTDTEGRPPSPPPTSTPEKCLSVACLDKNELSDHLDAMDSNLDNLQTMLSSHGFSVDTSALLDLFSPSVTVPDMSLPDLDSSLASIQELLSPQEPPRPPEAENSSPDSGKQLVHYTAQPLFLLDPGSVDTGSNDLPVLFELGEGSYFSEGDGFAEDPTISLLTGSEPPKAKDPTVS
# Method in brief: as §1
# [13] = biological target: T8, SPIC (Homo sapiens, UniProt Q8N5J4 1-248); settings: protein: recombinant; tags: N-terminal GST; dsDNA, one strand shown
# T8 sequence: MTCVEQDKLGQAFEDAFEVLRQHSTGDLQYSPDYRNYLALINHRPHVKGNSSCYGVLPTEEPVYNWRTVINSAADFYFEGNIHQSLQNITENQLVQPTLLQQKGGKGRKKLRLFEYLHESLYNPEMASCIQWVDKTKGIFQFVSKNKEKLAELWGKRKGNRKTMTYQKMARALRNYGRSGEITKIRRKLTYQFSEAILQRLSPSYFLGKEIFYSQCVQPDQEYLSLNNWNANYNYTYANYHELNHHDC
# Method in brief: as §1
# [14] = biological target: ELF4 (Homo sapiens, UniProt Q99607 1-663); settings: protein: recombinant; tags: N-terminal GST; dsDNA, one strand shown
# Sequence of ELF4 (Q99607 whole entry): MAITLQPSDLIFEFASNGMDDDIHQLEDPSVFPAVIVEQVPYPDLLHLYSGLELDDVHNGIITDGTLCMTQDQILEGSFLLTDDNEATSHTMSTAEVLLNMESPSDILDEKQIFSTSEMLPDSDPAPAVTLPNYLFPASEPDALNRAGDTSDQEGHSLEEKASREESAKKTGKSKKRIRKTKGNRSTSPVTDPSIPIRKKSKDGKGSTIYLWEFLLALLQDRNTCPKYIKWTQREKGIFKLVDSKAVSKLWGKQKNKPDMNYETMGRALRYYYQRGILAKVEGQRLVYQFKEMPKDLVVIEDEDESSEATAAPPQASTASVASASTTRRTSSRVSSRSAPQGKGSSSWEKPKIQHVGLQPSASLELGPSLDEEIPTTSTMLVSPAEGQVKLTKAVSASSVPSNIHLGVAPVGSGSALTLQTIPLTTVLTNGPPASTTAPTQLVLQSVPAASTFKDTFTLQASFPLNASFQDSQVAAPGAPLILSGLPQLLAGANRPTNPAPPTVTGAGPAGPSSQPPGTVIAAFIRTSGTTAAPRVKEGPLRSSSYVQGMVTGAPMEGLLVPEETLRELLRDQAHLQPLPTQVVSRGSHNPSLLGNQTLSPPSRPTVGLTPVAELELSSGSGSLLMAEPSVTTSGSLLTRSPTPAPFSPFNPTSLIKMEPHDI
# Method in brief: as §1
# [15] = biological target: T9, ELK4 (Homo sapiens, UniProt P28324-2 1-405); settings: protein: recombinant; tags: N-terminal GST; dsDNA, one strand shown
# T9 sequence: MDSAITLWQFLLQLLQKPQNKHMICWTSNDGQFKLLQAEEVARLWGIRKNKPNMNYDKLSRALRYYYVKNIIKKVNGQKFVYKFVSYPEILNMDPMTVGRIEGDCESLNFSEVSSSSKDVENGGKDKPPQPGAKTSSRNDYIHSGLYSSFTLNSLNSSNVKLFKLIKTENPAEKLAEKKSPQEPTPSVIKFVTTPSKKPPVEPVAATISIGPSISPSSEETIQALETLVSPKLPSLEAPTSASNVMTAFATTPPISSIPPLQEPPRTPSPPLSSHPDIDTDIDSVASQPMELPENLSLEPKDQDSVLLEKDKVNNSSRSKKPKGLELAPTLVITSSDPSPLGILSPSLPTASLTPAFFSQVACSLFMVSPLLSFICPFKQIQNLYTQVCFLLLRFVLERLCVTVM
# Method in brief: as §1
# [16] = biological target: T10, ETV2 (Homo sapiens, UniProt O00321 1-342); settings: protein: recombinant; tags: N-terminal GST; dsDNA, one strand shown
# T10 sequence: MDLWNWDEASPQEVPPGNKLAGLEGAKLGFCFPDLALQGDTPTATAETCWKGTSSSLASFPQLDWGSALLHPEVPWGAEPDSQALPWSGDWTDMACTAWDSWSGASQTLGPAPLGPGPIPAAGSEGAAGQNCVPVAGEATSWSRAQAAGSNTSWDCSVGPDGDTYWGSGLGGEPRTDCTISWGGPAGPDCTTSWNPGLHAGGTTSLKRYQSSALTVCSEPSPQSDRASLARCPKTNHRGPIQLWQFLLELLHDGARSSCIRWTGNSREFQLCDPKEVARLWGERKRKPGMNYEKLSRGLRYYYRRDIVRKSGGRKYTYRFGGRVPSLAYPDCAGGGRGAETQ
# Method in brief: as §1
# [17] = biological target: T11, ELF3 (Homo sapiens, UniProt P78545 1-371); settings: protein: recombinant; tags: N-terminal GST; dsDNA, one strand shown
# T11 sequence: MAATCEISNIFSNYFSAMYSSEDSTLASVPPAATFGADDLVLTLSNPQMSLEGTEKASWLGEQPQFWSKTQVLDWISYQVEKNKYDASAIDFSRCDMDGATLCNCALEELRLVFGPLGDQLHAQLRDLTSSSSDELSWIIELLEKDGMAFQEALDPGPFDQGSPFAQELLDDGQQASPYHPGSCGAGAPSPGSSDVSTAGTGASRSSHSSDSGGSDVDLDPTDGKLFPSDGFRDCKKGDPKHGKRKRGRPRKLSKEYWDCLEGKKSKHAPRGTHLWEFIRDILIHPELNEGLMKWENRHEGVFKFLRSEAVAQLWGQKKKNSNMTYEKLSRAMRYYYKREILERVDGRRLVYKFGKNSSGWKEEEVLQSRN
# Method in brief: as §1
# [18] = biological target: CRX (Homo sapiens, UniProt O43186 1-299); settings: protein: recombinant; tags: N-terminal GST; dsDNA, one strand shown
# Sequence of CRX (O43186 whole entry): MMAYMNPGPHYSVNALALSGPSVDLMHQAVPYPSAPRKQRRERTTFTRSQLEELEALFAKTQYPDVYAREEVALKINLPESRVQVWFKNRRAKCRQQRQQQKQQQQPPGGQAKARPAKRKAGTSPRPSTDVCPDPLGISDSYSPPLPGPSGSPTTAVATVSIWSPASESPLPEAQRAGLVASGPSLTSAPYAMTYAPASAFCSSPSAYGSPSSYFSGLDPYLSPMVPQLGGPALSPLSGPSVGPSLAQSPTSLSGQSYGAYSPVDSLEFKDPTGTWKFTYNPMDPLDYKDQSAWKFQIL
# Method in brief: as §1
# [19] = biological target: ETV1 (Homo sapiens, UniProt P50549 1-477); settings: protein: recombinant; tags: N-terminal GST; dsDNA, one strand shown
# Sequence of ETV1 (P50549 whole entry): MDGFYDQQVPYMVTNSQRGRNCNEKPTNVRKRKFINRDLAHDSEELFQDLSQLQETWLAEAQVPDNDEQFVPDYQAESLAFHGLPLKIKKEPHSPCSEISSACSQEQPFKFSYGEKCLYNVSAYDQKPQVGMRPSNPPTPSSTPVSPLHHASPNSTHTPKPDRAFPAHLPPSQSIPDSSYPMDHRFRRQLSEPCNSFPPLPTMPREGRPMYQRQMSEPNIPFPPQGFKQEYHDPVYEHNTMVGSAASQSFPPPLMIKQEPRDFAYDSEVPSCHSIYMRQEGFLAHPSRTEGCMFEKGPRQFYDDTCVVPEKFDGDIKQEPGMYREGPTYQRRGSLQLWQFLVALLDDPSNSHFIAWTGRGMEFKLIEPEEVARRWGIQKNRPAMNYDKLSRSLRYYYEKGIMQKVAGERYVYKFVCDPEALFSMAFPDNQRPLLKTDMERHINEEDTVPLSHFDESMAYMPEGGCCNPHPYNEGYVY
# Method in brief: as §1
sequence,measurement,setting,value
TTTAAA,binding signal,[1],"1.27 fold enrichment (6-mer frequency, TF over GST control)"
same,binding signal,[2],"1.26 fold enrichment (6-mer frequency, TF over GST control)"
same,binding signal,[3],"1.19 fold enrichment (6-mer frequency, TF over GST control)"
same,binding signal,[4],"1.2 fold enrichment (6-mer frequency, TF over GST control)"
same,binding signal,[5],"1.29 fold enrichment (6-mer frequency, TF over GST control)"
same,binding signal,[6],"1.21 fold enrichment (6-mer frequency, TF over GST control)"
same,binding signal,[7],"1.31 fold enrichment (6-mer frequency, TF over GST control)"
same,binding signal,[8],"1.17 fold enrichment (6-mer frequency, TF over GST control)"
same,binding signal,[9],"1.32 fold enrichment (6-mer frequency, TF over GST control)"
same,binding signal,[10],"1.25 fold enrichment (6-mer frequency, TF over GST control)"
same,binding signal,[11],"1.21 fold enrichment (6-mer frequency, TF over GST control)"
same,binding signal,[12],"1.64 fold enrichment (6-mer frequency, TF over GST control)"
same,binding signal,[13],"1.02 fold enrichment (6-mer frequency, TF over GST control)"
same,binding signal,[14],"1.19 fold enrichment (6-mer frequency, TF over GST control)"
same,binding signal,[15],"1.37 fold enrichment (6-mer frequency, TF over GST control)"
same,binding signal,[16],"1.44 fold enrichment (6-mer frequency, TF over GST control)"
same,binding signal,[17],"1.28 fold enrichment (6-mer frequency, TF over GST control)"
same,binding signal,[18],"2.15 fold enrichment (6-mer frequency, TF over GST control)"
same,binding signal,[19],"1.2 fold enrichment (6-mer frequency, TF over GST control)"
